Data on 17 compounds can be found in PubChem BioAssay (NCATS).

The nature of test [1]: qHTS assay for measurement of the activity of small molecule inhibitors on Zika virus induced Caspase-3 activity in human iPSC derived neural progenitor cells (hNPCs) (AID 1224857). Also: nearly all actives have a fitted effect of over 65% in size. Also: potency is read from the fitted curve at half-maximal effect. Put shortly: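 Caspase-3/7 induction by a 6-hour ZIKV infection was quantified with a luminescent Caspase-Glo 3/7 reagent incubated 30 minutes at room temperature. Compounds were preincubated with hNPCs for 1 hour; inhibition was calculated against uninfected and infected control wells.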

A short description of test [2]: qHTS assay for measurement of the activity of small molecule inhibitors on Zika virus induced Caspase-3 activity in human astrocytoma cells (AID 1224859). Also: potency is read from the fitted curve at half-maximal effect. Put shortly:
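In SNB-19 cells plated at 250 cells/well and grown 16-20 h, compounds were applied 1 h before ZIKV (2 FFU/cell). Six hours later caspase-3/7 luminescence was recorded.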
(Quantitative high-throughput screening tests each substance at several concentrations.)

Test [3] is described as follows: qHTS Screen of the MIPE 4.0 Collection Against Ewings Sarcoma (RDES) (AID 1259252). Also: nearly all actives have a fitted effect of over 35% in size. Also: potency is read from the fitted curve at half-maximal effect. A digest of the protocol: (§1)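 Cells plated in serum-containing RPMI (5% FBS) and treated with compound dilutions for 48 h. Readout luminescent viability; normalization relied on vehicle (no inhibition) and media-only columns (full inhibition).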
The nature of test [4]: qHTS Screen of the MIPE 4.0 Collection Against Ewings Sarcoma (TC71) (AID 1259253). Also: nearly all actives have a fitted effect of over 40% in size. Also: potency is read from the fitted curve at half-maximal effect. A digest of the protocol:
as §1

A short description of test [5]: qHTS Screen of the MIPE 4.0 Collection Against Ewings Sarcoma (EW8) (AID 1259255). Also: nearly all actives have a fitted effect of over 35% in size. Also: potency is read from the fitted curve at half-maximal effect. A digest of the protocol: as §1
Test [6] in a line: qHTS Screen of the MIPE 4.0 Collection Against Ewings Sarcoma (TC32) (AID 1259256). Also: nearly all actives have a fitted effect of over 45% in size. Also: potency is read from the fitted curve at half-maximal effect. Put shortly: as §1
Test [7] is described as follows: qHTS assay to identify small molecule inhibitors of chordoma cells - UCH-1 (AID 1259355). Also: nearly all actives have a fitted effect of over 55% in size. Put shortly: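 800 cells/well, overnight attach; compounds pinned at 15 concs, then auranofin/camptothecin/doxorubicin/rubitecan/topotecan combo added; 48hr 37 C, 5% CO2; CellTiter-Glo, 30min RT, luminescence.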
The nature of test [8]: qHTS assay to identify small molecule inhibitors of chordoma cells - UCH-2 (AID 1259356). Also: series mostly up to about 46 µM.
A short description of test [9]: P-glycoprotein substrates identified in KB-8-5-11 adenocarcinoma cell line, qHTS therapeutic library screen (AID 1346987). Also: nearly all actives have a fitted effect of over 65% in size. Also: potency is read from the fitted curve at half-maximal effect. Put shortly: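 Human cervical adenocarcinoma KB-8-5-11 cells, selected in colchicine to over-express P-gp and assayed without it, were exposed for 72 h to titrated compounds. An ATP-based luminescent viability signal gave AC50.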
Test [10] concerns the target Atrial natriuretic peptide receptor 1 (Homo sapiens) (UniProt P16066). Nature of the test: Natriuretic polypeptide receptor (hNpr1) antagonism - Pilot screen (AID 1347049; calls by dose curve;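 also: HEK293 cells with hNpr1 and GloSensor cGMP luciferase stimulated by 0.1 nM hNppA; agonist-evoked cGMP luminescence read 20 min after hNppA addition; series mostly up to about 58 µM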). A digest of the protocol:
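Receptor antagonism read as cGMP-dependent luminescence in hNpr1/pGS-40F HEK293 cells: pre-read after 30 min compound exposure, post-read 20 min after hNppA agonist at 0.1 nM final, all at room temperature, protected from light; A-71915 titration as control.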

A short description of test [11]: NS1 protein of Zika virus - qHTS assay to identify small molecule inhibitors in human HEK 293 cells (AID 1347053). Also: series mostly up to about 46 µM; nearly all actives have a fitted effect of over 55% in size. A digest of the protocol: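 Read-out is a two-antibody TR-FRET for ZIKV NS1, normalized between uninfected cells and infected cells. Compound added 1 h before MR766 infection at MOI 0.5; human HEK 293 cells incubated 24 h, 37 C.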
Test [12] concerns the target Tyrosine-protein phosphatase non-receptor type substrate 1 (Homo sapiens) + Leukocyte surface antigen CD47 (Homo sapiens) (UniProt P78324+Q08722). Nature of the test: CD47-SIRPalpha protein protein interaction - LANCE assay qHTS validation (AID 1347057; active = well fitted curve in the direction sought with a large enough effect in the signal ratio, with a control signal flat, not every such curve was filed as active; the % refers to the signal ratio; also: series mostly up to about 38 µM). Put shortly: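 Inhibition of soluble CD47/SIRPalpha ectodomain association by titrated compounds, measured as 665/615 nm time-resolved FRET ratio after sequential 30 min room-temperature incubations.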
On the technique in general: In TR-FRET formats the signal depends on donor and acceptor labels being close together.

Test [13] is described as follows: P-glycoprotein substrates identified in KB-3-1 adenocarcinoma cell line, qHTS therapeutic library screen (AID 1346986). Also: nearly all actives have a fitted effect of over 60% in size.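 Also: potency is read from the fitted curve at half-maximal effect; potency is for cytotoxicity meaning loss of cell viability.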 A digest of the protocol:
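Dose-response cytotoxicity, KB-3-1 vs P-gp-high KB-8-5-11, no colchicine in assay medium. Read: CellTiter-Glo at 72 h.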

Test [14] can be described thus: Identifying Small Molecule Inhibitors of Pancreatic Cancer Stem Cells (A2780, Spheroid) (AID 1259357).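 Also: spheroids pre-formed over 14 days in stem cell medium on hydrogel; compound exposure lasted 48 h before the ATP luminescence read.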 To be noted: Potency: A2780 spheroid viability. Put shortly:
(§2)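 Spheroids grown 14 days in stem cell media on hydrogel-coated nonadherent plates; 2D lines seeded directly. Compounds added after 4 h attachment, 48 h at 37C, 5% CO2; CellTiter-Glo luminescence normalized to DMSO (no inhibition) and no-cell wells (full inhibition).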

A short description of test [15]: Identifying Small Molecule Inhibitors of Pancreatic Cancer Stem Cells (SN12C, Adherent) (AID 1259358).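 Also: cell survival measured after 48 h of compound exposure.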 Also: potency is read from the fitted curve at half-maximal effect. Put shortly:
(§3)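 Pre-formed 14-day tumor spheroids or adherent cells dosed and incubated 48 h, 37C, 5% CO2. Viability assessed by CellTiter-Glo.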

Test [16] can be described thus: Identifying Small Molecule Inhibitors of Pancreatic Cancer Stem Cells (SN12C, Spheroid) (AID 1259360). To be noted: Potency: SN12C spheroid viability. A digest of the protocol:
as §2

The nature of test [17]: Identifying Small Molecule Inhibitors of Pancreatic Cancer Stem Cells (A278, Adherent) (AID 1259361).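 Also: viability read after 48 h compound exposure; nearly all actives have a fitted effect of over 35% in size.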 A digest of the protocol:
as §3

Inconclusive results are not listed. Some compounds were tested as several samples or in several runs, with calls that do not always agree. Calls of active or inactive are those of the source. Unless noted, calls follow the shape of the dose curve; as a rule, active = well fitted curve in the direction sought with a large enough effect; inconclusive = small, poorly fitted or top-dose-only effect, or another doubt; inactive = no such curve, though single readings can be large; an effect the other way counts as inactive or inconclusive.

Sequence of Tyrosine-protein phosphatase non-receptor type substrate 1 (Homo sapiens) + Leukocyte surface antigen CD47 (Homo sapiens) (P78324 whole entry, looked up, the tested form may be a part): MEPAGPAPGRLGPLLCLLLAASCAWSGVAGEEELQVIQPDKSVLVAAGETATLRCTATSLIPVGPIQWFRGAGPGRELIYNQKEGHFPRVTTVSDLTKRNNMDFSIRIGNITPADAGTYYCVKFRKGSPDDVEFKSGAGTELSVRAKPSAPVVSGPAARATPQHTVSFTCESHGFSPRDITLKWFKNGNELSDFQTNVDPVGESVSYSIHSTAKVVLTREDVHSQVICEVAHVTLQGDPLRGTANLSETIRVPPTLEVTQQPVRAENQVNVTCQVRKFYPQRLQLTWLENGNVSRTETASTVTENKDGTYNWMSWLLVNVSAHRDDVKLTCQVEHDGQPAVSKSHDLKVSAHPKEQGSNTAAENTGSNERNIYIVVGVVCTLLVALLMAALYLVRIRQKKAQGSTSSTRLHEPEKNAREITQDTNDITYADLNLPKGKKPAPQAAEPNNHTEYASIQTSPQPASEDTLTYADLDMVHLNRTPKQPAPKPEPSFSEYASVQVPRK
Sequence of Tyrosine-protein phosphatase non-receptor type substrate 1 (Homo sapiens) + Leukocyte surface antigen CD47 (Homo sapiens) (Q08722 whole entry, looked up, the tested form may be a part): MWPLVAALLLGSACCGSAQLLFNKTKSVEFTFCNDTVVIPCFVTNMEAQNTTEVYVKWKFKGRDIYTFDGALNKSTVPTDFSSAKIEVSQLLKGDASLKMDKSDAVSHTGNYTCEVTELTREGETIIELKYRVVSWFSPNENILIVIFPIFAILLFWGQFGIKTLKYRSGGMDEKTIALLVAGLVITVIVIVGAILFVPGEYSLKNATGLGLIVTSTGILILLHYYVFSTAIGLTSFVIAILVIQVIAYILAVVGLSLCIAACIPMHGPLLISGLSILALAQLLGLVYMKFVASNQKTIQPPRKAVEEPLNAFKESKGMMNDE
Sequence of Atrial natriuretic peptide receptor 1 (Homo sapiens) (P16066 whole entry, looked up): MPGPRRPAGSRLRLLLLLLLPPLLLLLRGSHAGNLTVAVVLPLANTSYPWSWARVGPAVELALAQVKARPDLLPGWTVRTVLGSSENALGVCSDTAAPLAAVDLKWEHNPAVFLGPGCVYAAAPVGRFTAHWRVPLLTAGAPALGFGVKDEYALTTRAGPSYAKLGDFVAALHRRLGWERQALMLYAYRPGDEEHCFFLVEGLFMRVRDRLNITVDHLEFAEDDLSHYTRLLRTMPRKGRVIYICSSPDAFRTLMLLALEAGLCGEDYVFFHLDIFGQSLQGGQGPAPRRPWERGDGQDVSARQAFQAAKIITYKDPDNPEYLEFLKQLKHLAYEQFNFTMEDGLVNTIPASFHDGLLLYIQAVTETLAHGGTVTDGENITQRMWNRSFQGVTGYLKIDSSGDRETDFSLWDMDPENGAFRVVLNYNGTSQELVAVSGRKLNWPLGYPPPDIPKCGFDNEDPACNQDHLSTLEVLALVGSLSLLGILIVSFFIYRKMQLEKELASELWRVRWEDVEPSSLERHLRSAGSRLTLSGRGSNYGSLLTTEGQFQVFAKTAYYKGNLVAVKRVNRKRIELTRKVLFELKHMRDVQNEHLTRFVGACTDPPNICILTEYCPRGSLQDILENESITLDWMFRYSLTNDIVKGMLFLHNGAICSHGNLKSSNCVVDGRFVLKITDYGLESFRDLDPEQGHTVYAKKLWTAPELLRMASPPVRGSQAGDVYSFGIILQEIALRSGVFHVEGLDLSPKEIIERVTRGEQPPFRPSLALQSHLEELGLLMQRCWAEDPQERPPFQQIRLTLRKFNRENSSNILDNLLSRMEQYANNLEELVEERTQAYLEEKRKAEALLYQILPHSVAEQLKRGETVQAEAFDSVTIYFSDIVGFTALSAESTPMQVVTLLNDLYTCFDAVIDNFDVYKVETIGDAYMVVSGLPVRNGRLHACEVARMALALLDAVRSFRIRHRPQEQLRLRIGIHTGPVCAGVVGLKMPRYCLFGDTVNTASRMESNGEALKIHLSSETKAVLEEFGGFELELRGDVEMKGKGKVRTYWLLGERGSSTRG

On to `O=C(O)c1cccnc1Nc1cccc(C(F)(F)F)c1`, for which the Potency result in [1], in [2], in test [3], in test [4], in test [5] and in [6] was “inactive” throughout. Further, the Potency result in [7], in test [8], in test [9], in test [10] and in [11] was “inactive” throughout. In test [12], the result was inactive.
Turning to `O=C1c2c(O)cc(O)cc2OC(c2ccc(O)c(O)c2)C1O` (centres undefined), the Potency result in test [1], in test [5], in test [13], in test [9], in test [10] and in [11] was “inactive” throughout. For the same compound, the outcome in test [12] was inactive.
As to `CN(C)[C@@H](CCOc1cccc2ccccc12)c1ccccc1`, the Potency result in test [1], in test [2] and in test [11] was “inactive” in each case. Besides, the Potency in [4] and in [6] was 26.4 µM (active) throughout.
Take `CC(C)[C@H](N)C(=O)OCCOCn1cnc2c(=O)[nH]c(N)nc21`: the Potency result in test [1], in [2], in [4], in test [5], in test [6] and in test [7] was “inactive” throughout. Also, the Potency entry in [8], in [13], in [9] and in test [11] was “inactive” in each case.
With `O=Nc1c(-c2c(O)[nH]c3cc(Br)ccc23)[nH]c2ccccc12`, the Potency result in test [1] and in test [2] was “inactive” in each case. The Potency was 3.32 µM (active) in test [3], 7.43 µM (active) in test [4], 4.18 µM (active) in test [5] and 4.18 µM (active) in test [6]. In [12], the outcome was inactive.
For `C=CCc1cc(OC)c(O)c(C(=O)NCCO)c1`, the Potency entry in test [1], in test [2], in test [5], in test [7], in test [8] and in [9] was “inactive” throughout. Also, the Potency result in test [11] is “inactive”.
`CCOC(=O)C1=C(O)C(=O)N(Cc2ccccc2)C1`: the Potency result in [1], in [3], in [4], in [5], in test [14] and in test [15] was “inactive” throughout. The Potency result in [16], in test [9] and in [11] was “inactive” in each case. Further, the outcome in test [12] was inactive.
Turning to `COc1cc(Nc2c(C#N)cnc3cc(OCCCN4CCN(C)CC4)c(OC)cc23)c(Cl)cc1Cl`, the Potency result in [1] and in [9] was “inactive” in each case. Moreover, the Potency in test [3] is 3.32 µM (active); in [15] it was 26.4 µM (active); in test [13] it was 18.4 µM (active). Besides, the IC50 (viability decrease) in test [17] was 23.5 µM (active).
For the compound `CS(=O)(=O)OCCCCOS(C)(=O)=O`, the Potency entry in test [1], in test [2], in test [3], in [5], in [7] and in test [8] was “inactive” throughout. The Potency result in test [9] and in test [11] was “inactive” each time.
Consider `CCC1=C(C)CN(C(=O)NCCc2ccc(S(=O)(=O)NC(=O)NC3CCC(C)CC3)cc2)C1=O` (centres undefined), for which the Potency entry in test [1], in test [4], in test [5], in test [6], in test [8] and in test [9] was “inactive” throughout. In addition, in test [11], the Potency entry is “inactive”.
For the compound `Cn1c(NCCN(CCO)CCCc2ccc([N+](=O)[O-])cc2)cc(=O)n(C)c1=O`, the Potency result in test [1], in [2], in test [7], in test [8], in [9] and in test [11] was “inactive” each time. For the same compound, in test [3], the Potency is 20.9 µM (active).
Turning to `CCOc1cc(CC(=O)N[C@@H](CC(C)C)c2ccccc2N2CCCCC2)ccc1C(=O)O`, the Potency result in test [1], in test [3], in [4], in test [5], in test [6] and in [7] was “inactive” throughout. The Potency entry in test [8], in test [13] and in test [9] was “inactive” each time.
As for `CN1C(C(=O)Nc2ccccn2)=C(O)c2sccc2S1(=O)=O`, the Potency result in [1], in test [2], in test [5], in test [6], in test [7] and in test [8] was “inactive” throughout. In addition, in test [11], the Potency result was “inactive”. Further, the Potency in test [3] was 5.9 µM (active).
For `O=c1c(O)c(-c2cc(O)c(O)c(O)c2)oc2cc(O)cc(O)c12`, the Potency result in test [1], in test [2], in test [4], in [6], in [9] and in test [11] was “inactive” each time. Further, the Potency in test [3] was 16.6 µM (active). For the same compound, in test [12], the result was inactive.
For the compound `Clc1ccc2c(N3CCN(CCCN4CCN(c5ccnc6cc(Cl)ccc56)CC4)CC3)ccnc2c1`, the Potency entry in [1], in test [3], in [4], in test [5] and in test [6] was “inactive” throughout. The outcome in test [12] was inactive.
Take `CC1(C)NC(=O)N(c2ccc([N+](=O)[O-])c(C(F)(F)F)c2)C1=O`: the Potency result in test [1], in test [2], in test [3], in [5], in test [6] and in test [7] was “inactive” in each case. In addition, the Potency result in [8] and in [11] was “inactive” in each case. In addition, in test [9], the Potency was 13 µM (active) and inactive. Besides, the outcome in test [12] was inactive.
Regarding `CC(C)c1ccc2oc3nc(N)c(C(=O)O)cc3c(=O)c2c1`, the Potency in test [1] was 1.66 µM (active) and inactive; in [2], 1.32 µM (active) and inactive. Moreover, the Potency entry in test [6], in test [7], in test [8], in test [13] and in test [9] was “inactive” throughout.
